Screening data (PubChem BioAssay)
An excerpt weighted towards active compounds, which were near 2.2% of everything screened.
V-ATPase pHluor: regulators of yeast V-ATPase proton pumping, primary screen, pHLuorin cytosolic pH fluorescence; S. cerevisiae; 350,000 compounds, 0.37% hits; response, % at 10 µM; in the data active = response mostly above about 7.3%, no sharp cut-off; inactive = mostly below about 5.4%; also: actives read high
VLA-4 inh: inhibition in human VLA-4 binding assay, primary screen, VLA-4 allosteric modulator project, MLPCN library, flow cytometry, VLA-4 expressing cells. inhibition, % (about 7 µM as worked out from the volumes in the protocol). AID 2557, 2010. 330,000 compounds, 0.2% hits. Integrin alpha-4 (Homo sapiens), P13612. ligand binding flow cytometry; in the data active = inhibition above about 50%
m5-HT2A agonist: mouse Htr2a agonists via beta-arrestin recruitment, primary screen, cell-based, luminescence. activation, % at 7.6 µM. 360,000 compounds, 0.66% hits. CHO-K1 mHTR2A beta-arrestin complementation; percent of 30 µM serotonin response. AID 624169, 2012;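 active = activation above a run cutoff, the mean activation of all tested compounds plus 3 SD, cut at about 14% in these data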;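 also: 0% = plate median of compound wells and 100% = 30 µM serotonin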
MEX-5 binding: MEX-5 zinc finger RNA-binding disruptors – biochemical, C. elegans, fluorescence polarization, MLPCN library, primary screen. 300,000 compounds, 0.38% hits. activity score (negative = inhibition of binding), % at 10 µM. Zinc finger protein mex-5 (Caenorhabditis elegans), Q9XUB2. MEX-5/FITC-TCR2 RNA binding; hits give low values;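 active = inhibition past about -25% in most replicates, and total fluorescence under double the plate's negative control median, limit read from the data; inconclusive = replicates evenly split on the limit, or fluorescence at least double controls; inactive = too little inhibition in most replicates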;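 also: 0% = DMSO and -100% = 5 µM competing unlabeled TCR2 RNA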
JMJD2C inh: inhibitors of GASC-1 histone demethylase, primary screen, biochemical, fluorescence, DELFIA europium | inhibition, % at 2.35 µM | AID 2099, 2009 | GST-JMJD2C(1-420) H3K9me3 demethylation | 330,000 compounds, 0.069% hits;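 active = more than half of a compound's replicate wells show inhibition beyond 50%, single wells judged on their own value; inconclusive = some, but no more than half, of replicates pass 50% inhibition; inactive = no replicate passes 50% inhibition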;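 also: signal counts dimethyl H3K9 product captured on neutravidin plate; 0% = median of DMSO wells and 100% = 0.3 times that DMSO median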
Exocytosis inh: LAMP-1 surface exposure blockers, TALL-104 cells – cell-based, flow cytometry, MLPCN library, primary screen | 360,000 compounds, 0.66% hits | inhibition, % at 10 µM | AID 651702, 2012 | TALL-104 LAMP-1 surface exposure; cells stimulated with thapsigargin and PMA;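 active = inhibition above about 55%, limit read from the data; inconclusive = no clear call, values can overlap the other calls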
* = called active by the depositor; i = inactive; ? = inconclusive; nt = no result given.

SMILES	V-ATPase pHluor	VLA-4 inh	m5-HT2A agonist	MEX-5 binding	JMJD2C inh	Exocytosis inh
COc1cc2cc(/C=C/C(=O)c3ccco3)c(Cl)nc2cc1OC	2	-48	0	-2	8	4
NC(=S)N/N=C/c1ccccc1O	1	8	-3	-3	0	7
Cc1cccc(N/N=C/c2ccc(C)s2)c1	1	4	-7	1	13	61*
O=C(Cc1n[nH]c(=O)c2ccccc12)OCC(=O)c1ccc(F)c(F)c1	0	6	1	-1	-42	1
CCO[C@@H]1OC(C(=O)NC2CC2)=C[C@H](c2c[nH]c3ccccc23)[C@H]1CCCO	16	20	0	0	52*	2
COC(=O)c1ccc(CSc2ccccc2NC(=S)Nc2cccc(C(F)(F)F)c2)o1	1	nt	-1	nt	nt	-5
Cc1ccc(NC(=O)c2sc3nc4c(c(-c5ccco5)c3c2N)CCC4)cc1	-1	4	5	-55*	4	1
CCN(C[C@H]1N[C@@](C)(C(=O)OC)[C@H]2C(=O)N(C)C(=O)[C@@H]12)C(=O)Nc1ccccc1	0	25	1	nt	54*	-2
CC(C)N(Cc1nccn1C)C(=O)c1ccc2oc(Cc3ccccc3)nc2c1	3	nt	-2	3	-10	32
N#Cc1c(N2CCCC2)nc(N)c2c(N)nc(N3CCCC3)cc12	5	5	6	-2	-11	60*
CCOC(=O)c1c(NC(=O)C2CCCCC2)sc2c1CCN(C(C)C)C2	-3	-19	1	0	1	-3
CCCOc1ccc(-c2nc(N3CCN(C)CC3)c3ccccc3n2)cc1	3	-2	-12	1	2	53
NC(=O)c1c(NC(=O)c2c(F)cccc2F)sc2c1CCN(Cc1ccccc1)C2	-2	-299	-2	-35*	-4	-3
CC(O)CC(=O)OC[C@]12CC[C@H]3[C@@](C)(CC[C@H]4C(C)(C)CCC[C@]34C)[C@@H]1CC(C1=CC(=O)OC1O)O2 (some centres undefined)	nt	nt	-6	nt	nt	56*
Cc1[nH]c2ccccc2c1CCNC(=O)CCC(=O)c1ccccc1	17*	-5	2	0	4	-5
CC1=NOC(=O)/C1=C\c1ccc2c(c1)OCO2	-2	25	4	?	6	2
Cc1ccccc1OCc1nnc(SCC(=O)Nc2ccc3nc(SCC(=O)NC(C)(C)C)sc3c2)n1C	-8	7	-3	-5	4	77*
O=C(NNC(=O)c1ccncc1)Nc1cccc([N+](=O)[O-])c1	-3	20	5	-6	2	90*
COc1ccc(N/C=C\C(=O)c2ccc(C)cc2)cc1OC	3	-7	2	-48*	-1	-2
CCC(=O)OC1(C)C(=O)C=C2C=C(CCCC(=O)OC)OC=C2C1=O (centres undefined)	2	-4	2	-31*	4	-5
Cc1cccc(C(=O)N/N=C/C(C)Cc2ccc3c(c2)OCO3)c1 (centres undefined)	-3	9	-3	2	67*	-2
CC1=C(C(=O)OC(C)C)C(c2cn(-c3ccccc3)nc2-c2cccs2)NC(=O)N1 (centres undefined)	16*	-3	1	1	8	12
CCCCCc1c(-c2ccc(Cl)cc2)ncn1CCc1ccccc1OC	nt	nt	-8	nt	nt	20
Cc1cc2ccccn2c1C(=O)c1ccncc1	1	4	1	1	69*	8
COc1ccccc1NC(=O)CCC(=O)OCC(=O)c1ccc(C)c([N+](=O)[O-])c1	6	-2	6	-1	5	-2
SMILES	V-ATPase pHluor	VLA-4 inh	m5-HT2A agonist	MEX-5 binding	JMJD2C inh	Exocytosis inh
ClCc1nc2ccccc2n1Cc1ccccc1	-4	i	1	-66*	-11	31
Fc1ccc(C2=CC(c3ccco3)n3ncnc3N2)cc1 (centres undefined)	0	-3	2	-51*	-10	-3
CCN1CCN(C(=O)CN(CC)S(=O)(=O)c2ccc3ccccc3c2)CC1	2	3	-4	2	7	15
Cc1[nH]c2ccc(-c3nnc(SCC(=O)NCc4ccco4)n3Cc3ccccc3)cc2c1C	3	-5	-2	0	-1	87*
COc1ccccc1C(=O)Nc1ccnn1C1CCN(C)CC1	1	2	6	nt	8	4
Cc1ccc(Nc2nc(-c3sc(N)nc3C)cs2)cc1	14*	3	0	-3	-3	0
O=C(NC1CCc2ccccc21)c1cc(COc2ccc(F)cc2Cl)on1 (centres undefined)	-4	0	-8	-2	-6	1
Cc1ccc(-c2cc(C(=O)N/N=C/c3ccoc3)c3ccccc3n2)cc1	3	11	-18	nt	-7	3
O=C(/C=C/c1ccco1)NC(=S)Nc1ccc(C(=O)O)cc1	0	9	0	-32*	-2	-8
N#C/C(=C\c1cc2c(cc1Br)OCO2)c1ccc(C(=O)O)cc1	-2	-3	0	-3	-10	1
CCN(CC)c1ccc2cc(C(C)=O)c(=O)oc2c1	1	-10	5	0	10	-3
O=C(c1ccc(Br)cc1)N(Cc1nc2ccccc2c(=O)[nH]1)C1CCCC1	0	-2	-1	-2	-3	2
Cc1nc2ncnn2c(C)c1CCC(=O)NCCc1ccccc1	0	19	4	0	9	5
Cc1onc(-c2ccccc2Cl)c1C(=O)N1C=CC(C(F)(F)F)=NCC1	7	-4	-2	1	0	1
CCn1c(SCC(=O)Nc2nc(C)cs2)nnc1-c1ccncc1	-1	7	-1	1	54*	2
NC(N)=N/N=C/c1ccc(OCc2ccc(Cl)cc2)cc1	-2	32	-9	1	2	73*
CC(C)c1cc(CNC(=O)C2CCC(=O)N(Cc3ccccc3F)C2)on1 (centres undefined)	0	-9	12	2	-2	12
Cn1c(SCC(=O)N2CCCC2=O)nnc1-c1ccccc1F	1	15	-2	7	55*	-1
O=C(O)c1ccc2c(c1)[C@@H]1C=CC[C@@H]1[C@H](c1ccccn1)N2	1	-7	1	-100*	-18	-2
CC(C)NC(=O)CSCc1cccc(Br)c1	0	19	3	-2	-3	-2
Nc1cc(Cl)ccc1C(=O)OCC(=O)NC1CCCCCCC1	-4	21	7	nt	18	14
Cc1cccc(N/N=C/c2ccc(O)c(O)c2O)c1	3	9	-3	-6	-10	-2
